Source: PubChem BioAssay (The Scripps Research Institute Molecular Screening Center)
TTR transcr act: increases transthyretin transcription; SH-SY5Y TTR promoter Gaussia luciferase, luminescence; 100% = recombinant luciferase protein wells; activation, % at 16.7 µM; hit rate 1.3% among 92,000; AID 1117267;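 active = activation above the mean of all tested compounds plus 3 SD, cut at about 9.5% in these data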;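 note: cells exposed to compounds for one day before reading; 0% = median of all test compound wells on the plate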
HuH7 TTR inh: counter-screen for TTR activators: TTR transcription inhibitors in HuH7 cells; shares compounds with TTR transcr act; hit rate 4% among 1,100; inhibition, % at 16.7 µM; HuH7 TTR promoter-Gaussia luciferase reporter, luminescence;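 active = average inhibition above the solvent-only control wells' mean plus 3 SD, cut at about 15% in these data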;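 note: 0% = cells with DMSO only and 100% = cells with inhibitor control FD; inhibitors lower well luminescence so higher value means more inhibition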
TTR act confirm: confirmation of human transthyretin transcription activators; shares compounds with TTR transcr act; SHSY5Y TTR promoter Gaussia luciferase, luminescence; 100% = purified Lucia enzyme wells, no cells; activation, % at 16.7 µM; 1,100 tested, under 10 active; AID 1117280;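 active = mean activation above a set limit taken from the earlier primary screen, cut at about 11% in these data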;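 note: 0% = DMSO-treated cells and 100% = recombinant Lucia luciferase without cells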
Active calls of the source: *. This is one part of a sample in which hits are shown more often than they occur.

SMILES | TTR transcr act | others
Cc1ccccc1Cn1ccc2ccc(-c3ccc4ccn(Cc5ccccc5)c4c3)cc21 | -1
Cc1cc(C(F)F)n2nc(C(=O)Nc3c(F)cc(F)cc3Br)nc2n1 | 1
Cc1cc(C)cc(OCC(=O)O/N=C(\N)c2ccccn2)c1 | 1
CN=C1S/C(=C/c2cc(C)n(-c3ccc(Cl)cc3F)c2C)C(=O)N1C | 0
O=C(CC1SC(=O)NC1=O)Nc1ccc(Cl)cc1 (stereo not given) | 12* | HuH7 TTR inh=7;TTR act confirm=0
C[C@H]1CN([C@@H](C)CO)S(=O)(=O)c2ccc(Br)cc2O[C@H]1CN(C)Cc1ccccc1 | 1
CC(=O)Nc1sc2c(c1-c1nc3ccccc3s1)CCCN(C(C)C)C2 | 1
COc1cc(S(=O)(=O)NC2CCCCC2C)ccc1-n1cnnn1 (stereo not given) | 14* | HuH7 TTR inh=-11;TTR act confirm=0
COC(=O)c1cc(NC(=O)c2c(C)noc2C)ccc1N1CCOCC1 | -1
CCOc1ccc(S(=O)(=O)N2CCN(Cc3ccc4c(c3)OCO4)CC2)cc1OCC | -2
O=C1C2C3C=CC(C3)C2C(=O)N1c1nccs1 (stereo not given) | 15* | HuH7 TTR inh=-6;TTR act confirm=0
N#CCCN(CCCN1CCOCC1)CN1C(=O)c2ccccc2C1=O | 31* | HuH7 TTR inh=-10;TTR act confirm=-1
CC(=O)Nc1ccc(S(=O)(=O)N2CCN=C2SCc2cccnc2)cc1 | -1
O=C(OCc1cn(Cc2ccc(F)cc2F)nn1)N1CCCC1 | 1
CCCCCCC[C@H](N)[C@H](O)C(=O)N(C)[C@@H](CCS(C)=O)C(=O)N[C@@H](Cc1ccc(O)cc1)C(=O)O (stereo not given in full) | -1
CSc1ccc(S(=O)(=O)N2CCC(C(=O)NC3CC3)CC2)cc1 | 18* | HuH7 TTR inh=-18;TTR act confirm=1
N#Cc1c(-c2cccc(Cl)c2)[nH]c(=S)[nH]c1=O | 2
CC(=O)Nc1sc2c(c1-c1nc3ccccc3s1)CCOC2 | -1
C[C@@H]1CCN(C2CC2)S(=O)(=O)c2c(cccc2N2CC[C@@H](O)C2)O1 | 3
O=C(c1ccccc1)N(Cc1nc2ccccc2c(=O)[nH]1)C1CCCC1 | 0
CN=C1S/C(=C/c2cc(C)n(Cc3ccccc3)c2C)C(=O)N1C | -2
Cc1ccc(C(=O)Nc2cccc(-c3nc4ncccc4o3)c2)cc1 | -1
CCCCn1c(N)c(N(CC(C)C)C(=O)C2CC(=O)N(c3ccc(C)cc3)C2)c(=O)[nH]c1=O (stereo not given) | 0
O=C(OCC#CCSc1nnc(-c2cccc3ccccc23)o1)c1ccsc1 | -1
CCCCN1C[C@@H]2CSCCS(=O)(=O)N2C1=O | 0
SMILES | TTR transcr act | others
CN1CCN(c2nc(-c3cccs3)nc3ccccc23)CC1 | -1
CCn1cc(S(=O)(=O)N2CCCC2)cn1 | 14* | HuH7 TTR inh=-5;TTR act confirm=1
CCOc1ccc(NC(=O)Cn2nnc(C(=O)NCc3cccs3)c2N)cc1 | 21* | HuH7 TTR inh=-7;TTR act confirm=-1
CN(C)CC(=O)c1c(N)n(Cc2ccccc2)c(=O)n(C)c1=O | 0
O=S1(=O)c2ccc(N3CC[C@H](O)C3)cc2OCCCN1C1CC1 | 3
COc1ccc2c(c1)/C(=N/OC(=O)c1cccs1)CCC2 | 0
COC(=O)[C@]12C[C@H](CC(=O)N3CCSCC3)C(=O)N(Cc3ccc4c(c3)OCO4)C1=C[C@H](C(C)C)O[C@@H]2C1CC1 | 1
COC(=O)c1ccc(Cn2ccc3ccc(-c4ccc5ccn(Cc6ccc(OC)cc6)c5c4)cc32)cc1 | -2
COc1ccc2c(c1)NC(=O)[C@@]2(CCN1C(=O)c2ccccc2C1=O)c1[nH]c2ccccc2c1CCN1C(=O)c2ccccc2C1=O | -2
CCSc1nc2ccccc2n1S(=O)(=O)c1ccccc1 | 30* | HuH7 TTR inh=4;TTR act confirm=0
CCOc1cc(C(=O)NC(C)CC)cc(OCC)c1OCC (stereo not given) | -3
Cc1cccc(C)c1Oc1nc(-c2ccccc2)ncc1S(=O)(=O)c1ccccc1 | 27* | HuH7 TTR inh=-4;TTR act confirm=0
O=C1C(NC(=O)N2c3ccccc3C=Cc3ccccc32)CCCCN1Cc1ccc(Cl)cc1 (stereo not given) | -1
Cc1c(N(C)C(=O)C23CC4CC(CC(C4)C2)C3)c(=O)n(-c2ccccc2)n1C | -1
CCOc1ccc(C(NC(=O)/C=C/c2ccco2)c2ccc(OC)c(OC)c2)cc1 (stereo not given) | 0
Cc1ccccc1CSc1nnc(C)c(=O)[nH]1 | 0
CCN1C(=O)[C@@H]2[C@@H](c3ccc(-c4ccc(C(C)=O)cc4)cc3)N3CCCC[C@@]3(C(=O)OC)[C@@H]2C1=O | 12* | HuH7 TTR inh=1;TTR act confirm=-1
CC1(O)CC2CC1C(C(=O)O)C2C(=O)O (stereo not given) | 1
c1ccc(-c2nc(N3CCOCC3)c3ccccc3n2)nc1 | -2
COc1cc(NC(=O)c2cc(C)on2)c(OC)cc1Cl | 0
COC(=O)[C@]12C[C@H](CC(=O)NCCCN3CCCC3=O)C(=O)N(CCc3ccc(OC)c(OC)c3)C1=C[C@H](C(C)C)O[C@@H]2C1CC1 | 0
O=C(Cc1cc(=O)[nH][nH]1)N/N=C/c1ccccc1Cl | 7
Cn1ccc2c(-c3ccc(F)cc3)cc3c(c21)C1CCC3C1 (stereo not given) | 1
O=C(CCn1c(=O)oc2ccccc21)Nc1ccc(N2CCOCC2)cc1 | 2
CCC[C@H]1[C@@H](OC(=O)NCc2ccc(C)o2)CC[C@@]23CCCN2C(=O)CCC[C@@H]13 | -1
SMILES | TTR transcr act | others
CCCCCCC(=O)O | 0
CCOC(=O)[C@]12CCCC=C1N(CCCOC)C(=O)[C@@H]2CC(=O)NCCCN1CCCC1=O | 2
COc1ccc(-n2cc(COC(=O)NCCc3ccccc3)nn2)cc1 | 11* | HuH7 TTR inh=-8;TTR act confirm=-1
CCOc1ccccc1/C=C/c1cc(C(=O)O)c2ccccc2n1 | 35* | HuH7 TTR inh=-20;TTR act confirm=1
CCN(CC)CCOCCOc1ccccc1F | -1
Cc1cc(Cl)ccc1OCC(=O)N/N=C/c1ccc[nH]1 | 0
C[C@H]1[C@@H](OC(=O)NCc2cccnc2)CC[C@@]23CCCN2C(=O)CCC[C@@H]13 | 0
COc1cc(C2NC(=O)NC(C)=C2C(=O)OCC2CCCCC2)cc(Cl)c1O (stereo not given) | 0
Cc1nn(C(C)C(=O)NCCCN(Cc2ccccc2)C(C)C)c(=O)c2c1sc1ccccc12 (stereo not given) | 10* | HuH7 TTR inh=-15;TTR act confirm=2
CC(C)c1ccc2[nH]c(O)c(N=NC(=S)NCCc3ccccc3)c2c1 | 12* | HuH7 TTR inh=-8;TTR act confirm=0
CCOc1ccc(NC(=O)CN2CCN(CC(=O)Nc3ccc(C(=O)OC)cc3)CC2)cc1 | -1
Cc1c(-c2nc(-c3cccnc3)no2)cccc1[N+](=O)[O-] | -1
CC(=O)NC1CCCCN(C(C)C)C1=O (stereo not given) | -1
O=C(NCCN1C(=O)S/C(=C\c2cccs2)C1=O)c1ccco1 | 1
COc1ccccc1C1c2c(ncn(-c3ccccc3)c2=N)Oc2ccc3ccccc3c21 (stereo not given) | -1
